This is part of a sample that, as a whole, favours compounds with a hit. Of some 83,000 tested, about 20% had one in any assay.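 The endpoint reported here, percent growth, reads 100 for growth as untreated, 0 for no net growth and -100 for all cells dead.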 Unmarked numbers belong to inactive results. Active and inactive are the calls of the source. The calls were made as follows: active = growth percent below 10; inactive = the rest.

For this assay, the system named is MDA-MB-468 breast. The assay can be described thus: NCI-60 one-dose screen, 48 h (100 = growth as untreated, 0 = no growth, -100 = all killed). The settings on record: 10 µM unless noted.
As for `CCC(C)(O)CCC(C)(O)CC` (stereo not given), the growth was 106%.
As for `O=C1C=CC2(O)OC/C(=C\c3ccccc3)C(O)=C2C1=O` (stereo not given), the growth is 10.3%.
To `CN1CCc2c(sc3nc4n(-c5ccc(Cl)cc5)cnn4c(=O)c23)C1` belongs 81.7%.
To `COc1cccc(-c2nc3occn3c2-c2ccnc(NCCCNS(=O)(=O)c3ccc(C(F)(F)F)cc3)n2)c1` belongs 81.6%.
To `CCc1ccc(-c2ccc(Nc3ccccc3)nn2)cc1S(N)(=O)=O` belongs 34.4%; to `C=CC1=C(C(=O)O)N2C(=O)[C@@H](NC(=O)/C(=N\O)c3csc(N)n3)[C@H]2SC1` (stereo in doubt), 96.1%; to `c1ccc2c(c1)CCN(NCCN1CCCC1)C2`, 109%.
For the compound `O=C(/C=C/c1csc(Br)n1)NO`, the growth was 19%.
To `O=C(Nc1cccc(Oc2nnc(Cl)c3ccccc23)c1)Nc1ccc(Cl)c(C(F)(F)F)c1` belongs -44.8% (active); to `Fc1ccc2[nH]cc(-c3nc(-c4c[nH]c5ccncc45)cs3)c2c1`, -65.6% (active).
To `N=S(=O)(NC(=O)c1ccc(Cl)cc1Cl)c1ccc(Br)s1` (stereo not given) belongs 92.8%.
`O=C1/C(=C/c2ccc([N+](=O)[O-])s2)Oc2ccc(Cl)cc21`: the growth is -36.2% (active).
To `CC(=O)OCCCCCCn1c2ccccc2c2c3c(c4c5ccccc5n(C)c4c21)C(=O)N(O)C3=O` belongs 90.4%; to `CCCCCCCCCCCCCCCCCC1=NCCN1CCNC(C)=O`, 114%; to `CC1(C)C2CCC(O)(C(=O)O)C1C2` (stereo not given), 106%.
To `N#Cc1c(-c2cccs2)cc(-c2cnccn2)nc1SCC(=O)N/N=C/c1cccs1` belongs 64.6%; to `CCOC(=O)C(CNc1ccccc1)C(=O)OCC`, 93.3%; to `O=C1/C(=C/c2ccc([N+](=O)[O-])s2)Oc2cc(Cl)ccc21`, -17.8% (active).
To `Cc1nc(S(=O)(=O)c2ccccc2)c(S(=O)(=O)Cc2ccc([N+](=O)[O-])cc2)o1` belongs 78.1%; to `CCC(C)CC(C)C(=O)c1c(O)ccn(OC)c1=O` (stereo not given), 69.4%.
As for `Cc1nc2c(ccc3ccccc32)s1`, the growth is 109%.
To `O=C(NCc1cn(Cc2cccc(Oc3ccccc3)c2)nn1)c1cccnc1Nc1ccccc1` belongs 18.1%.
`CC12CCCCC1C(C(N)=O)C(=O)O2` (stereo not given): the growth was 122%.
On to `N#Cc1cnc2cc(OC[C@@H](O)CO)c(NC(=O)C3CCCC3)cc2c1Nc1ccc(OCc2cccc(F)c2)c(Cl)c1`, for which the growth is -20.9% (active).
To `COc1c(C)c2c(c(O)c1C/C=C(\C)CCC(=O)O)C(=O)OC2` belongs 37.9%.
For the compound `CCn1c(SCC(=O)c2ccc(Br)cc2)nnc1-c1ccncc1`, the growth was 108%.
Consider `CS(=O)c1nccc(-c2c(-c3ccc(F)c(OCCc4ccc(F)cc4)c3)nc3sccn23)n1` (stereo not given), for which the growth was -64.3% (active).
To `CCOC(=O)Nc1nc2ccc(SCC(C)C)cc2s1` belongs 2.1% (active).
To `OCc1cc(CN2CCCCC2)c(O)c2ncccc12` belongs 76.7%; to `CC(C)(C)c1cc(/C=N/NC(=O)c2ccccc2NC(=O)c2cccs2)c(O)c(C(C)(C)C)c1`, 25.3%; to `Cc1cccc(C)c1Nc1nnc(-c2ccc(F)cc2)o1`, 102%.
To `CC12CCC3C4(C)COC(c5ccco5)OC4CCC3(C)C1CC(C1=CCOC1=O)O2` (stereo not given) belongs 91.8%; to `Cc1nc(-c2ccccc2)cc2c(O)c(C(=O)NN)[nH]c(=O)c12`, 116%.
For `O=C1C=CC(=O)N1Cc1ccco1`, the growth is 65.4%.
To `CCn1cc(CNc2ccc(C(=O)Nc3cc4cc(OC)c(OC)cc4c(C)n3)cc2)cn1` belongs 41.8%.
Turning to `Clc1ccc2c(NCCCN3CCN(c4nc(-n5ccnc5)nc5ccccc45)CC3)ccnc2c1`, the growth was 106%.
To `CC(=O)c1c(C)c2cnc(Nc3ccc(N4CCNCC4)cn3)nc2n(C2CCCC2)c1=O` belongs 26.9%; to `Cc1cc2nc3c4cc(Cl)ccc4n(CC(=S)NCCN(C)C)c3nc2cc1C`, -89.3% (active); to `CCOC(=O)c1ccc(NC2=C(Cl)C(=O)c3nc(C)ccc3C2=O)cc1`, -24.6% (active).
To `COCCNc1ccc2ncc(C#Cc3cncc(C(=O)Nc4ccc(CN5CCN(C)CC5)c(C(F)(F)F)c4)c3)n2n1` belongs -59.9% (active).

Source of the values: PubChem BioAssay (NCI).
